Eight compounds from PubChem BioAssay (NCI) can be followed below.

The panel holds about 83,000 compounds, 20% with a hit somewhere; the sample as a whole holds those more often.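 The endpoint reported here, percent growth, reads 100 for growth as untreated, 0 for no net growth and -100 for all cells dead.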 Unmarked numbers belong to inactive results. Activity calls are given as the source filed them. Rule for the calls: active = growth percent below 10; inactive = the rest.

Common to all, as to assay: NCI-60 one-dose screen, 48 h (100 = growth as untreated, 0 = no growth, -100 = all killed)
What all share (details): 10 µM unless noted

The test system of assay [1] is HCT-15 colon.
Assay [2] has as its system HT29 colon.
Assay [3] has as its system SNB-75 CNS.
The test system of assay [4] is SNB-19 CNS.
For assay [5], the system named is U251 CNS.
In assay [6] the test system is PC-3 prostate.
Assay [7] deals with SK-MEL-5 melanoma.
Assay [8] relates to UACC-62 melanoma.
The test system of assay [9] is LOX IMVI melanoma.
For assay [10], the system named is SK-MEL-28 melanoma.
The test system of assay [11] is SK-MEL-2 melanoma.
Assay [12] concerns EKVX NSCLC.
Assay [13] concerns SN12C renal.
The test system of assay [14] is UO-31 renal.
In assay [15] the test system is TK-10 renal.
In assay [16] the test system is ACHN renal.
For assay [17], the system named is CAKI-1 renal.
Assay [18] has as its system CCRF-CEM leukemia.
The test system of assay [19] is MOLT-4 leukemia.

As for `COC(=O)C1=C(C(=O)ON)[C@@H]2C=C[C@@]1([C@@H](Cc1ccccc1)Nc1ccccc1)O2`, the growth was -47.6% (active) in [1]; 57.7% in assay [2]; 108% in assay [3]; 104% in assay [4]; 92.2% in [5]; 101% in [6]. The growth in [7] was 101%; in assay [8], 90%; in assay [9], 77.7%; in [10] it was 73.3%; in assay [11], 94%; in assay [12], 97.7%. Also, the growth was 81.5% in assay [13]; 71.1% in [14]; -23.4% (active) in assay [15]; -95.5% (active) in assay [16]; 86% in [17]; -13.5% (active) in [18]. Also, the growth in assay [19] is 7.55% (active).

In the case of `N#Cc1cccc(-c2ccc3c(c2)NC(=O)/C3=C\c2ccc[nH]2)c1`, the growth in assay [1] was 14.3%; in [2], 53.7%; in assay [3], 58.2%; in assay [4] it was 91.2%; in assay [5] it was 92.8%; in assay [6], 70.2%. The growth in assay [7] was 36.6%; in [8], 42.7%; in [9] it was 66.1%; in assay [10] it was 83.5%; in [11], 81.2%; in assay [12] it was 25.2%. Further, the growth was 87.6% in assay [13]; 65.6% in assay [14]; 32.3% in assay [15]; 57.8% in [16]; 51.8% in assay [17]; 69.7% in [18]. Also, the growth in assay [19] was 68.2%.

For the compound `Nc1c(S(=O)(=O)O)cc2c3c(cccc13)C(=O)OC2=O`, the growth in assay [1] is 95.9%; in [2], 106%; in assay [3] it was 79.2%; in [4], 99.7%; in [5] it was 97.8%; in [6] it was 106%. Further, the growth in [7] was 102%; in assay [8], 97.8%; in assay [9], 94.3%; in [10], 115%; in assay [11] it was 51%; in [12], 91.5%. The growth is 98.9% in assay [13]; 86.7% in assay [14]; 127% in assay [15]; 95.2% in assay [16]; 79.9% in [17]; 102% in [18]. Moreover, the growth in assay [19] is 88.9%.

In the case of `CC1=CCC(OC(=O)C(C)(O)CCC(O)(C(=O)OC2(C)C=CC(O)(C(C)C)CC2)C(C)C)(C(C)C)CC1` (configuration not stated), the growth was 103% in assay [1]; 104% in assay [2]; 92.5% in assay [3]; 102% in [4]; 98.3% in [5]; 113% in assay [6]. In addition, the growth in assay [7] was 101%; in assay [8] it was 98.1%; in assay [9], 101%; in [10] it was 114%; in assay [11], 108%; in [12], 99%. In addition, the growth in [13] was 98.9%; in [14], 88.6%; in assay [15], 95.6%; in [16] it was 111%; in [17], 95%; in assay [18], 102%. Moreover, the growth in assay [19] is 109%.

In the case of `O=C(CCN1CCCC1)Nc1ccc2c(Nc3ccc(F)cc3)c3ccccc3nc2c1`, the growth in assay [1] is -31.9% (active); in [2], 4.15% (active); in assay [3], 16.3%; in assay [4], 13.8%; in [5], -42.1% (active); in assay [6] it was 8.99% (active). For the same compound, the growth was 33.9% in assay [7]; 21.5% in [8]; -61.2% (active) in assay [9]; -40.8% (active) in assay [10]; 49% in [11]; 47.5% in assay [12]. For the same compound, the growth in [13] is 9.14% (active); in assay [14], -89.1% (active); in assay [15], -20.1% (active); in [16] it was -13.3% (active); in assay [17] it was -75.9% (active); in assay [18] it was -17.8% (active). For the same compound, the growth in [19] is -9.71% (active).

Regarding `Cc1ccc(/C=N/NC(=O)CSc2nc3ccccc3c(=O)n2Cc2ccc(S(N)(=O)=O)cc2)cc1`, the growth was 89.3% in assay [1]; 86.3% in assay [2]; 71% in assay [3]; 89.9% in [4]; 93.9% in assay [5]; 89.3% in assay [6]. The growth in assay [7] was 74.4%; in [8], 78.1%; in assay [9], 82.9%; in [10], 93.2%; in assay [11], 94%; in assay [12] it was 90.8%. In addition, the growth in assay [13] was 97.3%; in assay [14], 80.8%; in assay [15], 106%; in assay [16], 100%; in assay [17], 64%; in assay [18], 87.8%. The growth in assay [19] was 86.8%.

On to `COc1cc2c(-c3cc4c(cc3CNCCc3ccc5c(c3)OCO5)OCO4)cccc2c(OC)c1O`, for which the growth was 59.4% in [1]; 92% in assay [2]; 44.9% in assay [3]; 87.4% in assay [4]; 75.1% in assay [5]; 60.9% in [6]. The growth in assay [7] was 78.8%; in assay [8], 79.1%; in assay [9], 72.8%; in [10], 97.6%; in assay [11] it was 92.9%; in assay [12], 77.4%. For the same compound, the growth is 78.8% in assay [13]; 45.5% in assay [14]; 102% in [15]; 79.2% in assay [16]; 54.9% in [17]; 79.5% in assay [18]. In addition, the growth in assay [19] was 56.5%.

With `Nc1c(C(=O)Nc2ccnc3ccccc23)sc2nc3c(cc12)CN(Cc1ccccc1)CC3`, the growth in assay [1] is 69.9%; in assay [2], 103%; in [3], 110%; in assay [4], 83.7%; in assay [5], 98%; in assay [6] it was 45.5%. The growth in assay [7] was 9.7% (active); in assay [8] it was 49.4%; in [9], 69.6%; in assay [10] it was 102%; in assay [11], 101%; in assay [12] it was 66.1%. Besides, the growth in [13] was 74.6%; in assay [14] it was 62.2%; in [15], 102%; in [16] it was 68.4%; in assay [17], 74.7%; in assay [18], 26.1%. The growth in assay [19] is 18.2%.
